High-throughput results: PubChem, The Scripps Research Institute Molecular Screening Center
hgDAF-12 ag – H. glycines DAF-12 receptor agonists, primary screen, cell-based, luminescence, HEK293, GAL4 fusion, UAS-luciferase; Nuclear hormone receptor DAF-12 (Heterodera glycines), GAL4 fusion; 370,000 compounds, 1.8% hits; activation, % at 6.8 µM; HEK293 GAL4-hgDAF12 UAS-luciferase reporter, agonist luminescence; normalized to butyrate control; AID 687014, 2013;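 active = activation above a cutoff set at the mean of all screened compounds plus 3 SD, cut at about 10% in these data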;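 also: 0% = DMSO wells and 100% = sodium butyrate wells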
SMARCA2 activ – SMARCA2 (BRM) function activators, primary screen, cell-based, luminescence, high throughput. MG213 cells, MMTV-luciferase reporter, dexamethasone, overnight. activation, % at 9.1 µM. 370,000 compounds, 1% hits. AID 652017, 2013; in the data active = activation above about 7.8%;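 also: 0% = vehicle wells and 100% = reference activator wells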
ssDAF12 agonist – S. stercoralis DAF-12 nuclear receptor activators, primary screen, cell-based, luminescence, HEK293, GRIP1 co-expression, lit1-tk-luc. Nuclear hormone receptor DAF-12 (Strongyloides stercoralis). HEK293 ssDAF-12/GRIP1 lit1-tk-luc reporter; % of 3 µM dafachronic acid response. activation, % at 6.8 µM. 370,000 compounds, 1% hits;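 active = activation above the mean over all tested compounds plus 3 SD, cut at about 0.9% in these data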;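 also: 0% = DMSO-only wells and 100% = 3 µM delta7-dafachronic acid wells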
DAX1 inh-1 – DAX1 (NR0B1) inhibitors, primary screen, cell-based, HEK293, Gal4-DAX1, luciferase luminescence. 340,000 compounds, 0.99% hits. inhibition, % at 6.75 µM. HEK293 Gal4-DAX1 luciferase reporter. Nuclear receptor subfamily 0 group B member 1 (Homo sapiens), P51843. AID 504766, 2011;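 active = inhibition above the mean over all tested compounds plus 3 SD, cut at about 4.2% in these data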;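 also: 0% = DAX1-transfected cells with DMSO and 100% = empty-vector control cells with DMSO; inhibition shows as a rise in luminescence from relieved DAX1 repression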
Target sequence (P51843 207-470 limits assumed): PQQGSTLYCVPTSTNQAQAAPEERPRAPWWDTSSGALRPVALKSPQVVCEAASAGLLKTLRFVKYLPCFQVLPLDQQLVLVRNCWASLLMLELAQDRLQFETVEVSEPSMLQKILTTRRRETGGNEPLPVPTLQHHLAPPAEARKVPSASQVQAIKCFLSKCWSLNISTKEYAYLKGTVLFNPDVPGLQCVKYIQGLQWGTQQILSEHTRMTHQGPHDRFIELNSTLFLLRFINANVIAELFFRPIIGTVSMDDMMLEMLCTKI
DAX1 inh-2 – DAX1 (NR0B1) inhibitors on StAR promoter, primary screen, cell-based, luminescence, SF-1 (NR5A1), full-length DAX-1; HEK293T StAR-luciferase reporter, SF-1/DAX-1 repression relief; inhibition, % at 6.8 µM; 370,000 compounds, 1.1% hits; AID 652010, 2013;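 active = inhibition above the mean over all tested compounds plus 3 SD, cut at about 3.6% in these data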;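 also: 0% = DAX-1 cells with DMSO and 100% = cells lacking DAX-1 with DMSO; higher inhibition means more luminescence from relief of DAX-1 repression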
hcDAF12 agonist – H. contortus DAF-12 nuclear receptor activators, primary screen, cell-based, luminescence, HEK293, lit1-tk-luc reporter. AID 652067, 2013. HEK293 hcDAF-12 lit1-tk-luc reporter; 0% DMSO, 100% Δ7-dafachronic acid. 370,000 compounds, 1.4% hits. activation, % at 6.8 µM;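 active = activation above the mean of all tested compounds plus 3 SD, cut at about 5.5% in these data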;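 also: 100% = response to 3 µM Δ7-dafachronic acid high control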
Starred values were filed as active, the others as inactive. A selection: hits, their analogues and other compounds. The true share with any hit is near 4.8%.

For O=C(/C=C/c1ccccc1)NNC(=O)c1cccc(Cl)c1 the results were hgDAF-12 ag 2, SMARCA2 activ 0, ssDAF12 agonist -1, DAX1 inh-1 0, DAX1 inh-2 0 and hcDAF12 agonist -1.
`COc1ccc(C(CNC(=O)Cc2ccccc2Cl)N2CCCCC2)cc1` (configuration not stated) gave hgDAF-12 ag 0, SMARCA2 activ -3, ssDAF12 agonist -1, DAX1 inh-1 1, DAX1 inh-2 0 and hcDAF12 agonist 0.
Screening CC(=O)CSc1nnc(-c2ccc(S(=O)(=O)N3CCOCC3)cc2)n1C returned hgDAF-12 ag 0, SMARCA2 activ -2, ssDAF12 agonist -1, DAX1 inh-1 5.4*, DAX1 inh-2 0 and hcDAF12 agonist 0.
`O=C(NCCCNC1CCCCC1)c1ccc(/C=N/O)nc1` gave hgDAF-12 ag 0, SMARCA2 activ 1, ssDAF12 agonist 1.5*, DAX1 inh-1 -1, DAX1 inh-2 1 and hcDAF12 agonist 5.
Screening Cc1ccc(/C=N/N2CCN(c3ccccn3)CC2)o1 returned hgDAF-12 ag 3, SMARCA2 activ 0, ssDAF12 agonist 0, DAX1 inh-1 4.7*, DAX1 inh-2 1 and hcDAF12 agonist -1.
`Clc1ccc(N/N=C/c2cccnc2)cc1` gave hgDAF-12 ag 4, SMARCA2 activ 0, ssDAF12 agonist -1, DAX1 inh-1 -1, DAX1 inh-2 0 and hcDAF12 agonist 6.0*.
For COc1cc(/C=C2/CC(C)OC2=O)c([N+](=O)[O-])cc1OC (configuration not stated) the results were hgDAF-12 ag 1, SMARCA2 activ -2, ssDAF12 agonist -1, DAX1 inh-1 4.7*, DAX1 inh-2 0 and hcDAF12 agonist -2.
`COc1ccc(-c2csc(C)n2)cc1OC` gave hgDAF-12 ag 0, SMARCA2 activ 4, ssDAF12 agonist -1, DAX1 inh-1 0, DAX1 inh-2 0 and hcDAF12 agonist -1.
For O=C(COc1ccc(Br)cc1)Nc1ccccc1N1CCCC1 the results were hgDAF-12 ag 2, SMARCA2 activ 2, ssDAF12 agonist 1.4*, DAX1 inh-1 2, DAX1 inh-2 0 and hcDAF12 agonist 1.
CCOC(=O)/C=C/c1ccc2oc3ccccc3c(=O)c2c1 was read as hgDAF-12 ag 7, SMARCA2 activ 8, ssDAF12 agonist 2.0*, DAX1 inh-1 1, DAX1 inh-2 1 and hcDAF12 agonist 5.
`CCN1CCCC1CN(Cc1cc2cc(C)ccc2[nH]c1=O)C(=O)Nc1ccccc1OC` (configuration not stated) gave hgDAF-12 ag 1, SMARCA2 activ 2, ssDAF12 agonist -1, DAX1 inh-1 0, DAX1 inh-2 4.0* and hcDAF12 agonist 3.
CCCc1c(C(=O)NNc2ccccc2OC)cnn1-c1ccccc1 was read as hgDAF-12 ag 2, SMARCA2 activ 0, ssDAF12 agonist -1, DAX1 inh-1 0, DAX1 inh-2 0 and hcDAF12 agonist -1.
NC(=O)C(=O)N/N=C/c1c[nH]c2ccc(Br)cc12 was read as hgDAF-12 ag 0, SMARCA2 activ 1, ssDAF12 agonist 0, DAX1 inh-1 4.5*, DAX1 inh-2 0 and hcDAF12 agonist 0.
`O=[N+]([O-])c1ccccc1OCCOc1ccccc1[N+](=O)[O-]` gave hgDAF-12 ag 4, SMARCA2 activ 0, ssDAF12 agonist 0, DAX1 inh-1 4, DAX1 inh-2 0 and hcDAF12 agonist 5.
Screening Cc1cc(/C=C2\SC(=S)NC2=O)c(C)n1-c1cccc(O)c1 returned hgDAF-12 ag 7, SMARCA2 activ 3, ssDAF12 agonist 0, DAX1 inh-1 5.3*, DAX1 inh-2 4 and hcDAF12 agonist 5.
For Cc1cccc(C)c1NC(=O)CNC(=O)Cn1nc(C)c(C)c(C#N)c1=O the results were hgDAF-12 ag 1, SMARCA2 activ 0, ssDAF12 agonist -1, DAX1 inh-1 -1, DAX1 inh-2 1 and hcDAF12 agonist -1.
`Cc1ccc(S(=O)(=O)N2CCOC23CCN(C(=O)C(=O)NCCC(C)C)CC3)cc1` gave hgDAF-12 ag -2, SMARCA2 activ 0, ssDAF12 agonist -1, DAX1 inh-1 0, DAX1 inh-2 0 and hcDAF12 agonist -1.
`O=C(O)c1ccc(Nc2nc(-c3cccnc3)cs2)cc1` gave hgDAF-12 ag 0, SMARCA2 activ 0, ssDAF12 agonist -1, DAX1 inh-1 2, DAX1 inh-2 0 and hcDAF12 agonist 0.
`COc1cccc(CNC(C)C(=O)Nc2ccc3c(c2)OCCO3)c1` (configuration not stated) gave hgDAF-12 ag 3, SMARCA2 activ 1, ssDAF12 agonist -1, DAX1 inh-1 0, DAX1 inh-2 1 and hcDAF12 agonist -1.
`C[C@@H]1CN([C@@H](C)CO)C(=O)CCCn2cc(nn2)CO[C@H]1CN(C)C(=O)Nc1cccc(Oc2ccccn2)c1` gave hgDAF-12 ag -1, SMARCA2 activ -1, ssDAF12 agonist -1, DAX1 inh-2 1 and hcDAF12 agonist -1.
`COc1ccc(S(=O)(=O)NC(C)C(=O)NCc2ccncc2)cc1C` (configuration not stated) gave hgDAF-12 ag 0, SMARCA2 activ -1, ssDAF12 agonist -1, DAX1 inh-1 -1, DAX1 inh-2 0 and hcDAF12 agonist -1.
Screening COc1ccc(/C=C2\SC(=Nc3ccccc3OC)NC2=O)cc1 returned hgDAF-12 ag 2, SMARCA2 activ 0, ssDAF12 agonist -2, DAX1 inh-1 4.3*, DAX1 inh-2 -1 and hcDAF12 agonist -3.
Screening CCCN1C(=O)CSC1=Nc1ccccc1 returned hgDAF-12 ag 0, SMARCA2 activ 0, ssDAF12 agonist -2, DAX1 inh-1 0, DAX1 inh-2 0 and hcDAF12 agonist 0.
Oc1ccc(Oc2ccccc2F)c2cccnc12 was read as hgDAF-12 ag 2, ssDAF12 agonist -1 and hcDAF12 agonist 5.7*.
For Cc1ccc(S(=O)(=O)N2C[C@]3(O)C[C@@H]4C(=O)N(c5ccccc5)C(=O)[C@@H]4C[C@]3(OC(=O)Nc3c(C)noc3C)C2)cc1 the results were hgDAF-12 ag 1, SMARCA2 activ -1, ssDAF12 agonist -1, DAX1 inh-1 1, DAX1 inh-2 1 and hcDAF12 agonist -1.
